{"source": "PubChem BioAssay (Tox21)", "note": "Unmarked numbers belong to inactive results. Entries that show only a call come without a potency. The source made the active and inactive calls. Calls come from the whole dose curve."}
{"assay": "G protein-coupled receptor (GPCR) small molecule agonists, calcium flux assay: HEK293 wild type cell line counter screen (AID 1920065)", "conditions": "HEK293 WT calcium flux, fluorescence, agonist mode; series mostly up to 57.6 µM", "excerpt": "U.S. Tox21 Program National Center for Advancing Translational Sciences [NCATS] Division of Preclinical Innovation [DPI] U.S. Environmental Protection Agency [EPA] National Institutes of Environmental Health Sciences [NIEHS] National Toxicology Program [NTP] U.S. Food and Drug Administration [FDA] Assay overview: The increased intracellular calcium release that occurred upon G protein-coupled receptor (GPCR) activation led to the frequent use of calcium flux assays to detect GPCR activation. For the purpose of studying and screening compounds that may activate GPCR, receptor-overexpressing models were typically generated using Hek293 wild-type (WT) cells. In order to eliminate the compounds that may have induced calcium release for non-specific activation, a counter-assay utilizing calcium flux on Hek293 WT cells was performed. The data were formulated in order to serve as a control for any calcium flux detection utilizing Hek293 cells with either GPCR overexpression or gene modification. The procurement of Hek293 WT cells from ATCC. Fluorescence intensity can be utilized to determine the activation of the compound in a calcium flux assay. As a counter control, this cell line was utilized to screen the Tox21 10K compound library.\nAssay Protocol Summary: Hek293 cells were dispensed at 1500cells/4uL/well in 1536-well black wall/clear bottom plates using a multidrop dispenser. After the assay plates were incubated at a 37 C/5% CO2 incubator for 18 hours, 4 uL of Calcium Dye Solution was added to each well. The plates were incubated at 37 C for 1 hour. For agonist mode, 23 nL of compounds dissolved in DMSO, positive control (ATP) or DMSO only was transferred to the assay plate by a pin tool station. The fluorescence intensity in the plates was measured using FDSS 7000EX kinetic plate reader with a filter set of Ex/Em=480/540 for 3 min at 1 sec intervals. Each test compound was measured at 15 concentrations and in triplicates."}
{"smiles": "Nc1ccn([C@@H]2O[C@H](CO)[C@@H](O)C2O)c(=O)n1", "note": "(stereo not given in full)", "Potency": "inactive"}
{"smiles": "CC(C)c1ccccc1C(C)C", "Potency": "inactive"}
{"smiles": "C=CC(=C)CCC=C(C)C", "Potency": "inactive"}
{"smiles": "CC(=O)OC(C)OC(C)=O", "Potency": "inactive"}
{"smiles": "C=CC(C)(CCC=C(C)C)OC(=O)/C=C/c1ccccc1", "note": "(stereo not given)", "Potency": "inactive"}
{"smiles": "CC1(C)[C@@H](OC(=O)CCC(=O)O)CC[C@]2(C)[C@H]3C(=O)C=C4[C@@H]5C[C@@](C)(C(=O)O)CC[C@]5(C)CC[C@@]4(C)[C@]3(C)CC[C@@H]12", "Potency": "inactive"}
{"smiles": "COC(=O)Nc1nc2ccc(C(=O)c3ccccc3)cc2[nH]1", "Potency": "inactive"}
{"smiles": "CC(=O)CCc1ccc(OC(C)=O)cc1", "Potency": "inactive"}
{"smiles": "Nc1c(I)cc(I)c(C(=O)N(CCC(=O)O)c2ccccc2)c1I", "Potency": "inactive"}
{"smiles": "Oc1cc(Cl)cc(Cl)c1Cl", "Potency": "inactive"}
{"smiles": "Cc1cc(O)c2c(O)c3c(O)cccc3cc2c1", "Potency": "inactive"}
{"smiles": "CCOC(C)OCC", "Potency": "inactive"}
{"smiles": "C/C(=C\\c1ccc(C(=O)O)cc1)c1ccc2c(c1)C(C)(C)CCC2(C)C", "Potency": "inactive"}
{"smiles": "CCCCCC/C=C/C=O", "Potency": "inactive"}
{"smiles": "CN1[C@@H]2CC(OC(=O)[C@H](CO)c3ccccc3)C[C@H]1[C@@H]1O[C@@H]12", "note": "(stereo not given in full)", "Potency": "inactive"}
{"smiles": "O=C1c2ccccc2C(=O)c2c1ccc(O)c2O", "Potency": "inactive"}
{"smiles": "Oc1cc2c(cc1O)[C@H]1c3ccc(O)c(O)c3OC[C@@]1(O)C2", "Potency": "inactive"}
{"smiles": "CCCCCC1Nc2cc(C(F)(F)F)c(S(N)(=O)=O)cc2S(=O)(=O)N1", "note": "(stereo not given)", "Potency": "inactive"}
{"smiles": "C[C@@H]1C[C@H]2[C@@H]3C[C@H](F)C4=CC(=O)C(Cl)=C[C@]4(C)[C@@]3(F)[C@@H](O)C[C@]2(C)[C@@]1(O)C(=O)CO", "Potency": "inactive"}
{"smiles": "CSc1c(Cl)c(Cl)c(Cl)c(Cl)c1Cl", "Potency": "inactive"}
{"smiles": "CO[C@@]1(NC(=O)Cc2cccs2)C(=O)N2C(C(=O)O)=C(COC(N)=O)CS[C@@H]21", "Potency": "inactive"}
{"smiles": "O[Si](c1ccccc1)(c1ccccc1)c1ccccc1", "Potency": "inactive"}
{"smiles": "COc1ccnc(CS(=O)c2nc3cc(OC(F)F)ccc3[nH]2)c1OC", "note": "(stereo not given)", "Potency": "inactive"}
{"smiles": "O=C(NOCC1CC1)c1ccc(F)c(F)c1Nc1ccc(I)cc1Cl", "Potency": "inactive"}
{"smiles": "Cc1ccc(C=O)cc1C", "Potency": "inactive"}
{"smiles": "CCN1CCOCC1", "Potency": "inactive"}
{"smiles": "CCCCCCC1CCC(=O)O1", "note": "(stereo not given)", "Potency": "inactive"}
{"smiles": "CS(=O)(=O)c1ccc([C@@H](O)[C@@H](CF)NC(=O)C(Cl)Cl)cc1", "Potency": "inactive"}
{"smiles": "c1cc2ccc3ccc4ccc5cccc6c(c1)c2c3c4c56", "activation": "-0.291% [at 2.04 µM]"}
{"smiles": "CCN(CC)CC1CCCCN1CC(=O)N1c2ccccc2C(=O)Nc2cccnc21", "note": "(stereo not given)", "Potency": "inactive"}
{"smiles": "CC1=NN(c2cc(Cl)c(S(=O)(=O)O)cc2Cl)C(=O)C1N=Nc1ccc(S(=O)(=O)O)cc1", "note": "(stereo not given)", "Potency": "inactive"}
{"smiles": "CC(CO)(CO)CO", "Potency": "inactive"}
{"smiles": "Nc1cc(Cl)c([N+](=O)[O-])cc1O", "Potency": "inactive"}
{"smiles": "CC1(C)C(=O)N(Br)C(=O)N1Br", "Potency": "inactive"}
{"smiles": "CCOC(=O)OCC", "Potency": "inactive"}
{"smiles": "CCCCc1oc2ccccc2c1C(=O)c1cc(I)c(OCCN(CC)CC)c(I)c1", "Potency": "inactive"}
{"smiles": "CC(CN(C)C)CN1c2ccccc2CCc2ccccc21", "note": "(stereo not given)", "Potency": "inactive"}
{"smiles": "Cc1ccc(NC=O)c(C)c1", "Potency": "inactive"}
{"smiles": "CC1(C)O[C@@H]2C[C@H]3[C@@H]4CCC5=CC(=O)CC[C@]5(C)[C@@]4(F)[C@@H](O)C[C@]3(C)[C@]2(C(=O)CCl)O1", "Potency": "inactive"}
{"smiles": "Fc1ccccc1", "Potency": "inactive"}
